Experimental data: the supplement of paper PMC4894684
Where a name gives a salt, the structure may show the parent alone. ± gives the standard deviation of the averaged measurements.

What follows are molecules tested on Toxoplasma gondii RH (in HFF) (assay: parasite growth relative to the screen mean (all compounds = 100%); higher = less inhibition of parasite growth). Settings: 5 µM; 72 h; oxygen 21 %.
Outline: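 Each value is parasite growth expressed against the screen mean, averaged over two screens, where the mean of all compounds = 100%. The screen used 5 µM final compound on confluent human foreskin fibroblasts infected with RH β-Gal–GFP Toxoplasma (MOI 1:5) within 2 h and grown 72 h at 21% O2. Parasite number was measured by a CPRG β-Gal assay against in-plate standard curves.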

First: NC(=O)Nc1sc(-c2ccc(F)cc2)cc1C(N)=O
Second: CN(C)[C@@H]1CCc2[nH]c3ccc(NC(=O)c4ccc(F)cc4)cc3c2C1
The parasite growth of the first is lower: 77.1 ± 11% for the first, 124 ± 19% for the second.

Compared with `Nc1ccc(-c2nc3ccc(-c4nc5ccc(N)cc5[nH]4)cc3[nH]2)cc1`, `COc1ccc(NC(=O)c2ccc(-c3ccc(-c4noc(C)n4)cc3C)cc2)cc1OCCN(C)C` is lower in parasite growth: 89.6 ± 5.3% for the first, < 0% for the second.

`N[C@@H](Cc1cc(CP(=O)(O)O)cc(-c2ccccc2Cl)c1)C(=O)O` and `C[C@H](NC(=O)/C(C#N)=C/c1ccc(O)c(O)c1)c1ccccc1` [Tyrphostin B44, (+) enantiomer] are within error of each other in parasite growth: 122 ± 6.2% for the first, 154 ± 41% for the second.

`CCCC(=O)Nc1ncnc2c1ncn2[C@@H]1O[C@@H]2COP(=O)(O)O[C@H]2[C@H]1OC(=O)CCC` [Dibutyryl-cAMP, sodium salt] and `CC[C@H](C)C(=O)O[C@H]1CCC=C2C=C[C@H](C)[C@H](CC[C@@H]3C[C@@H](O)CC(=O)O3)[C@H]21` [Mevastatin] are within error of each other in parasite growth: 125 ± 23% for the first, 109 ± 3.3% for the second.

Going from `CCC(=O)NC1CCc2cccc(OC)c2C1` (stereo not drawn) to `COc1ccc(C(=O)Nc2sc3c(c2C(N)=O)CCCC3)cc1OC`, the parasite growth rises from 84.3 ± 9.1% to 112 ± 5.8%.

`COc1cccc(-c2cc(=O)c3ccccc3o2)c1N` and `CN(C)CCC=C1c2ccccc2COc2ccccc21` [Doxepin hydrochloride] are within error of each other in parasite growth: 93.9 ± 37% for the first, 159 ± 36% for the second.

`Nc1[nH]nc2nc3ccccc3nc12` and `NS(=O)(=O)c1cccc2c1c([N+](=O)[O-])cc1nc(O)c(O)nc12` are within error of each other in parasite growth: 142.8 ± 0.82% for the first, 144 ± 9.6% for the second.

Going from `CN1CCN(C2=Nc3cc(Cl)ccc3Nc3ccccc32)CC1` [Clozapine] to `CN1CCC(=C2c3ccccc3CC(=O)c3sccc32)CC1` [Ketotifen fumarate], the parasite growth falls from 178 ± 40% to 54.3 ± 14%.

First: COc1cccc(/C=N/N=C/c2cccc(OC)c2)c1
Second: CNCC[C@@H](Oc1ccccc1C)c1ccccc1 [Tomoxetine hydrochloride]
The parasite growth of the first is higher: 135 ± 4.2% for the first, 85.9 ± 8.6% for the second.

Going from `Cc1ccc(OCC(O)C(C)NC(C)C)c2c1CCC2` (stereo not drawn) [ICI-118,551 hydrochloride] to `Cc1ccc(C(=O)Cn2c3c(sc2=N)CCCC3)cc1` [Pifithrin- α hydrobromide], the parasite growth rises from 92.9 ± 14% to 130 ± 1.9%.

Going from `COc1ccccc1N1CCN(CC(O)COc2cccc3ccccc23)CC1` (stereo not drawn) [Naftopidil hydrochloride] to `COc1ccc(NC(=O)c2ccc(-c3ccc(-c4noc(C)n4)cc3C)cc2)cc1N1CCN(C)CC1`, the parasite growth falls from 118.7 ± 0.3% to < 0%.

`Cc1c(C(=O)N(C)C2CCCCC2)sc2nc3ccc(N)cc3n12` and `Cc1c(C(=O)NC2CCCCC2)sc2nc3ccc(N)cc3n12` are within error of each other in parasite growth: 185 ± 31% for the first, 183 ± 33% for the second.

`O=C(O)c1ccc(C=C2SC(=S)N(c3cccc(C(F)(F)F)c3)C2=O)cc1` and `Cc1ccc(NC(=O)c2cccc(N(C)C)c2)cc1NC(=O)c1ccc(O)cc1` are within error of each other in parasite growth: 109 ± 36% for the first, 141 ± 7.3% for the second.

Going from `CCCCCCNC(=O)Nc1ccc(S(=O)(=O)Nc2ccc(CCNC[C@H](O)COc3ccc(O)cc3)cc2)cc1` to `CN(Cc1ccccc1)C(=O)[C@H](Cc1ccc2ccccc2c1)NC(=O)[C@@H]1CCCN1C(=O)Nc1ccccc1[N+](=O)[O-]`, the parasite growth falls from 170 ± 26% to 110 ± 9.9%.

`COC(=O)[C@H]1[C@H]2C[C@H]3c4[nH]c5ccccc5c4CCN3C[C@H]2CC[C@@H]1O` [Rauwolscine hydrochloride] and `CCOC(=O)C1=C[C@]2(CC)CCCN3CCc4c(n1c1ccccc41)[C@@H]32` [Vinpocetine] are within error of each other in parasite growth: 167 ± 41% for the first, 121 ± 10% for the second.

`CCCCC[C@H](O)/C=C/[C@H]1[C@H](O)CC(=O)[C@@H]1CCCCCCC(=O)O` [Alprostadil] and `COC(=O)/C=C/c1cc(O)ccc1O` [Methyl 2,5-dihydroxycinnamate] are within error of each other in parasite growth: 140 ± 6% for the first, 126 ± 30% for the second.

`CCSC(=N)N` [EIT hydrobromide] and `NC(N)=NC(N)=Nc1cccc(Cl)c1` [m-Chlorophenylbiguanide hydrochloride] are within error of each other in parasite growth: 166 ± 23% for the first, 133 ± 15% for the second.

Going from `Fc1ccc([C@@H]2CCNC[C@H]2COc2ccc3c(c2)OCO3)cc1` [Paroxetine maleate] to `CC(C(O)c1ccc(O)cc1)N1CCC(Cc2ccccc2)CC1` (stereo not drawn) [Ifenprodil hemitartrate], the parasite growth rises from 39.5 ± 4% to 116 ± 4.3%.

Compared with `Cc1ccc(NC2=CC(=O)c3sc(C)nc3C2=O)cc1` [Ryuvidine], `NC[C@@H]1O[C@H](C23CC4CC(CC(C4)C2)C3)Cc2c1ccc(O)c2O` is higher in parasite growth: < 0% for the first, 89.5 ± 18% for the second.
